Bioassay records from PubChem.
Only some compounds are listed: those with a hit (about 27% of all), similar ones and a draw of the others.
CYP2C9 act = activators of human CYP2C9. 96,000 tested, 1.4% active. activation factor at 5 µM. P11712. recombinant CYP2C9, luciferin-H conversion, luminescence; hits give high values; factor 1 = untreated enzyme, 0 = blocked;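 active means activation factor of 2 or more for CYP2C9 at a 5 µM dose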
Target sequence (P11712 whole entry, looked up): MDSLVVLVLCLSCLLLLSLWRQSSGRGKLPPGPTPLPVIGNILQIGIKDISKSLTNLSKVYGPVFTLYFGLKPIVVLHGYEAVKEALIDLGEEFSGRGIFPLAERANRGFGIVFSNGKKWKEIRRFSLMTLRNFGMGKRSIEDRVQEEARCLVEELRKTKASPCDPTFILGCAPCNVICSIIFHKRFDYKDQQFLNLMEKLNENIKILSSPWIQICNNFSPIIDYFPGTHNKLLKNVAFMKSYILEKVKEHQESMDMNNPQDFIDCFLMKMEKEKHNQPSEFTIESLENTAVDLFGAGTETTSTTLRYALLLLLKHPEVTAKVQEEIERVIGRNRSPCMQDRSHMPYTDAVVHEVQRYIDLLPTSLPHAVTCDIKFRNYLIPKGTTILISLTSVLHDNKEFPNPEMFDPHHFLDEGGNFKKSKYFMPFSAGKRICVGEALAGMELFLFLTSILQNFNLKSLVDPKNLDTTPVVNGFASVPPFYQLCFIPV
CYP2C9 inhib = blocks human cytochrome P450 2C9. P11712. CYP2C9 Supersomes, luciferin-H conversion, luminescence. 96,000 tested, 20% active. inhibition, % at 5 µM;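 active means blocking of liver enzyme CYP2C9 beyond about 50% at 5 µM, limit read from the data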
CYP2C19 activ = activators of human cytochrome P450 2C19. P33261. recombinant CYP2C19, luciferin-H EGE luminescence; hits give high values; 0 = fully inhibited enzyme, 1 = untreated enzyme. activation factor at 5 µM. 96,000 tested, under 10 active. AID 1025;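 active means activation factor of at least 2 at 5 µM in the primary screen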
Cav3 T inh = blocks human Cav3.2 T-type calcium channel | O95180 | Cav3.2-expressing cells, Fluo-4 calcium fluorescence FDSS; hits give low values | 100,000 tested, 4% active | B-score at 10 µM;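 active means single-dose well whose peak fluorescence ratio is a statistical outlier from its plate by either plate-standardised score or position-corrected B-score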
CYP2C19 inhib = human CYP2C19 inhibition; CYP2C19 Supersomes, luciferin-H EGE luminescence, 30 min; 96,000 tested, 21% active; AID 778; inhibition, % at 5 µM;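 active means CYP2C19 inhibition above a set limit at 5 µM in the primary screen, cut at about 50% in these data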
Numbers stand for hits; - = inactive; . = not tested or not shown.

SMILES	CYP2C9 act	CYP2C9 inhib	CYP2C19 activ	Cav3 T inh	CYP2C19 inhib
COc1cc(O)c(C(CCN2CCCC(C)C2)c2ccc(N(C)C)cc2)c(OC)c1 (stereo not given)	.	.	.	-	.
Cc1cc(S(=O)(=O)N(Cc2ccc(F)cc2)CC2CCCO2)ccc1-n1cnnn1 (stereo not given)	-	-	-	-	56
CCn1c(NC(=O)c2ccc(COc3ccc(C)cc3[N+](=O)[O-])o2)nc2ccccc21	-	-	-	-	-
Cc1ccc(S(=O)(=O)N2CCCC2C(=O)N2CCCCCC2)cc1 (stereo not given)	2.7	-	-	-	-
Cc1ccccc1-n1c(SCc2c(C)noc2C)nnc1-c1c[nH]c2ccccc12	-	-	-	-	-
CSCC[C@@H](Nc1nc(-c2ccccc2)nc2c1oc1ccccc12)C(=O)O	-	64.0	-	-	-
CC1(C)Cc2cccc(OCC(=O)Nc3cc(C(F)(F)F)ccc3N3CCOCC3)c2O1	-	51	-	-	-
CCCOC(=O)CSC1=C(C#N)C(c2ccccc2OC)C(C#N)C(=O)N1 (stereo not given)	-	-	-	-	-
CN(C)S(=O)(=O)N(CC(=O)Nc1ccc(F)c(F)c1)c1ccccc1	-	56	-	-	-
O=C(c1ccccc1)N1CCCc2ccccc21	.	.	.	-	.
N#Cc1cc2cc3c(cc2nc1N1CCOCC1)OCO3	-	-	-	-	55
O=C(OCC(=O)N1CCN(C(=O)c2ccco2)CC1)c1cc(=O)c2ccccc2o1	-	-	-	-	-
CCO/C(C)=N/n1c2nc3ccccc3nc2c2c(=O)n(CC(C)C)c(C)nc21	-	-	-	-	-
COc1ccc(C)cc1NC(=O)COC(=O)c1c(C)noc1C	-	-	-	-	-
CC(C)(C)c1ccc(C(=O)Nc2ccc(CC(=O)O)cc2)o1	-	-	-	-	-
c1c2c(cc3sc(N4CCOCC4)nc13)OCCO2	-	-	-	-	87.3
O=C(CSCc1nc2ccccc2[nH]1)Nc1ccc2ccccc2c1	-	58	-	-	-
CCOC(=O)C1CCN(C(=O)/C=C/c2ccc(OC)cc2)CC1	-	-	-	-	86.7
Nc1nc(N2CCOCC2)nc(N(c2ccccc2)c2ccccc2)n1	-	-	-	-	-
O=C(Cc1ccccc1)Nc1ccccc1C(=O)O	-	-	-	-	-
Cc1cc(-n2c(SCCC#N)nnc2-c2cccnc2)ccc1Cl	-	-	-	-	-
Cc1c(C(=O)NCCN2CCOCC2)oc2ccccc12	-	-	-	-	54.4
S=C(c1ccc(-c2ccc(Cl)cc2)o1)N1CCCCC1	-	80	-	-	92
Cn1c(N)cc(=O)n(Cc2ccccc2)c1=O	.	.	.	-	.
COc1cccc(-n2c(SCC(=O)Nc3nccs3)nnc2-c2ccoc2C)c1	.	.	.	-4	.
SMILES	CYP2C9 act	CYP2C9 inhib	CYP2C19 activ	Cav3 T inh	CYP2C19 inhib
O=C(Nc1ccc(Cl)c(Cl)c1)N(Cc1cccnc1)Cc1ccco1	-	100	-	.	99
Cc1ccc(NCN2C(=O)C3CC=CCC3C2=O)cc1 (stereo not given)	.	.	.	-	.
CC(C)(O)C#Cc1ccc(C(=O)NCc2ccccc2)s1	.	.	.	-	.
O=C(NC1CCCCC1)N(CCN1CCCC1)Cc1cc2cc3c(cc2[nH]c1=O)OCCO3	-	-	-	-	-
COc1ccccc1OCC(=O)N(Cc1nc(-c2ccc(Cl)cc2)no1)C(C)C	-	-	-	-5	78
CC1=C(C#N)C(c2cccnc2)C2=C(CC(C)(C)CC2=O)N1 (stereo not given)	-	-	-	-	-
Cc1nnc(SCC(=O)N2CCCCC2)n1CC1CCCO1 (stereo not given)	.	.	.	-	.
Cc1cc2ccccc2n1CCNC(=O)c1ccc(Br)o1	.	.	.	-	.
CCOC(=O)C1=C(C)Nc2ncnn2C1c1cccs1 (stereo not given)	-	-	-	-	-
Cc1ccc(SCc2ccc(C(=O)NCc3ccncc3)cc2)cc1	-	99.2	-	-	82.6
CC(=O)N1c2c(cc(Br)cc2S(=O)(=O)N2CCOCC2)CC1C (stereo not given)	-	-	-	-	-
CCOc1ccc(C2=NNC(c3cccs3)=Nc3ccc(OC)cc32)cc1OCC	.	.	.	-8.07	.
